In all, about 86,000 compounds went through this assay and about 1,200 (1.4%) were called active. What follows is part of a selection rich in actives, with near analogues and random picks from the rest. A number with no mark means an inactive call. Cut-off read from the data, not from the text of the source: active = activity above about 200%; inactive = the rest.
The compounds below were run against Estrogen receptor (Homo sapiens) (UniProt P03372) (assay: ERα coactivator recruitment potentiators – biochemical, TR-FRET, ERα LBD, low estradiol, primary screen (AID 639;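 note: binding measured in presence of low estradiol as agonist stimulus; 0% = peptide alone without receptor and 100% = receptor with peptide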)). Settings: TR-FRET ERalpha-LBD/SRC-Cy5 coactivator binding, 2 h; at 25.6 µM; active compounds read high; 100 = basal binding, no effect.
Sequence of Estrogen receptor (Homo sapiens) (P03372 whole entry, looked up, the tested form may be a part): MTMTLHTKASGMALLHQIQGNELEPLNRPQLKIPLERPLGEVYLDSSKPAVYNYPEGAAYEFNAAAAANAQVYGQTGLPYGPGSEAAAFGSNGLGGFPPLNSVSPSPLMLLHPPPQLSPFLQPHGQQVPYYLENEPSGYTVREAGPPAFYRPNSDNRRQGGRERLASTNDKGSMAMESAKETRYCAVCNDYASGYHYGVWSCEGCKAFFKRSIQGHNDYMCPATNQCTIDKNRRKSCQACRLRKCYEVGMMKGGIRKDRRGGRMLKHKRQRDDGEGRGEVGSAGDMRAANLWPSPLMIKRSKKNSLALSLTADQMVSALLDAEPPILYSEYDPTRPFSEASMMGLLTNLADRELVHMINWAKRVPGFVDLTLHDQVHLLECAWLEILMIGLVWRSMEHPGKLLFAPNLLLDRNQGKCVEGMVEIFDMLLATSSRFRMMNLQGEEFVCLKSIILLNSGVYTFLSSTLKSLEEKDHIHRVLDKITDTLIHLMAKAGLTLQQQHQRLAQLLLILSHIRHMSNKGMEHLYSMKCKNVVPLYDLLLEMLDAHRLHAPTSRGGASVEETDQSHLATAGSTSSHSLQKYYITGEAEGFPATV

| Structure (SMILES) | coactivator binding (% of control) |
| --- | --- |
| CCc1nnc(NC(=O)CCC(=O)NCc2ccccc2OC)s1 | 76.9% |
| CCS(=O)(=O)c1ccc2oc(SCC(=O)N3c4ccccc4CC3C)nc2c1 (configuration not stated) | 98% |
| N#CC(=C1CCCC1)c1nc(-c2ccc(Cl)cc2)cs1 | 103% |
| Cc1nc(N2CCN(c3ncccn3)CC2)c2oc3ccccc3c2n1 | 207% [fluorescence artefact?] (active) |
| CC1CCc2c(sc3nc4n(c(=O)c23)CCS4)C1 (configuration not stated) | 96.2% |
| Fc1ccc(-n2c(Cc3ccccc3)nnc2SCc2nc(-c3ccc(Cl)cc3)no2)cc1 | 95.3% |
| CCCn1c(SCC(=O)Nc2cccc(C(=O)OCC)c2)nnc1-c1ccoc1C | 97.2% |
| CC(=O)Nc1ccc(NC(=O)c2sc3nc4c(c(-c5ccc(C)cc5)c3c2N)CCC4)cc1 | 1100% [fluorescence artefact?] (active) |
| CCSc1nc(-c2ccc(OC)cc2)cc(-c2ccc(OC)cc2)c1C#N | 371% [fluorescence artefact?] (active) |
| CSc1nnc2c(n1)OC(c1cn(C)c3ccccc13)N(C(C)=O)c1ccccc1-2 (configuration not stated) | 120% |
| CCC(c1nnnn1C1CCCC1)N1CCN(C(=O)c2ccco2)CC1 (configuration not stated) | 240% [fluorescence artefact?] (active) |
| CCOc1cccc(NC(=O)CC#N)c1 | 101% |
| OC(COc1ccc2ccccc2c1)Cn1cncn1 (configuration not stated) | 100% |
| O=C(C(NS(=O)(=O)c1cccc2nsnc12)c1ccccc1)N1CCN(c2ccccc2)CC1 (configuration not stated) | 102% |
| Cc1ccc(C2=CSC3=NS(=O)(=O)CCN23)cc1C | 100% |
| CCOCc1nnc(NC(=O)CSc2ccc(C)cc2)s1 | 102% |
| CCOC(=O)c1c(C)oc2cc(Br)c(OCC(N)=O)cc12 | 156% |
| CC1CCC(NC(=O)c2ccc(N3CCCC3=O)cc2)CC1 (configuration not stated) | 143% |
| COCCNC(=O)COc1ccccc1C | 118% |
| COc1ccc(CC(=O)Nc2ccc(-c3nnc(-c4ccc(C)cc4)o3)cc2)cc1 | 359% [fluorescence artefact?] (active) |
| COc1ccc(C(=O)Cn2nnc(-c3ccc(N4CCOCC4)cc3)n2)cc1OC | 240% (active) |
| COc1ccc(-c2nnc(SCC(=O)c3cccs3)o2)c(OC)c1 | 94.7% |
| Cc1nc(N2CCOCC2)nc2c1CCCC2 | 111% |
| CCOc1ccc2cc(C#N)c(SCC(=O)OC)nc2c1 | 260% [fluorescence artefact?] (active) |
| CCOc1ccc(NC(=O)CN(C)CC(=O)Nc2cccc(Cl)c2C)cc1OCC | 105% |
| Cc1cccc(S(=O)(=O)CC(=O)Nc2nc(-c3ccccc3)cs2)c1 | 103% |

| Structure (SMILES) | coactivator binding (% of control) |
| --- | --- |
| CCc1nnc(NC(=O)CSc2nc3ccccc3c(=O)n2CCCOC)s1 | 102% |
| CCOc1ccc(C(=O)NCCCN2CCCC2=O)cc1 | 96% |
| CCOc1ccc(S(=O)(=O)NCC2CCCO2)cc1 (configuration not stated) | 97.5% |
| O=C(Nc1nc2ccc(S(=O)(=O)N3CCCC3)cc2s1)C1CCCO1 (configuration not stated) | 103% |
| CCOc1ccccc1NC(=O)C1CCCN(C(=O)Nc2ccccc2)C1 (configuration not stated) | 92.4% |
| Cc1cc(C)nc(N2CCN(c3ncnc4c3oc3ccccc34)CC2)n1 | 144% |
| O=C(Cn1cnc2ccccc2c1=O)NCC1COc2ccccc2O1 (configuration not stated) | 104% |
| CCOC(=O)c1cnc(-n2nc(C)cc2C)nc1Nc1cccc(C(C)=O)c1 | 868% [fluorescence artefact?] (active) |
| CC(=O)Oc1ccc(NC(=O)CCC2CCCCC2)c(C(=O)O)c1 | 105% |
| CCc1c(-c2ccccc2)nc(N)c(C#N)c1-c1cccs1 | 95.7% |
| CCc1ccc(CNC(=O)C2CC(=O)N(CCc3ccc(C)cc3)C2)cc1 (configuration not stated) | 115% |
| Fc1ccc(-c2ccc(-c3nn4c(-c5ccco5)nnc4s3)o2)cc1 | 84.9% |
| Cc1ccc(OCC(=O)Nc2ccc(-c3nc4ncccc4o3)cc2)cc1 | 315% [fluorescence artefact?] (active) |
| Nn1c(Cc2cccc3ccccc23)nnc1SCC(=O)N1CC(=O)Nc2ccccc21 | 63.7% |
| Cc1cccc(C(=O)Nc2ccccc2N2CCN(c3ccc(F)cc3)CC2)c1 | 97.2% |
| CCCc1nc(NCc2ccc3c(c2)OCO3)c2nnn(Cc3ccccc3Cl)c2n1 | 118% |
| CCOc1ccc(CC(=O)Nc2ccc(S(=O)(=O)Nc3cc(C)on3)cc2)cc1OCC | 311% [fluorescence artefact?] (active) |
| CC1Cc2ccccc2N1C(=O)CSc1nnc(-c2ccc(S(=O)(=O)N3CCCCC3)cc2)o1 (configuration not stated) | 304% (active) |
| CC(=O)c1cccc(NC(=O)C2CCCN2S(=O)(=O)c2cccc3nsnc23)c1 (configuration not stated) | 87.3% |
| CC1CCCC(C)N1CCCNC(=O)c1cc2c(=O)n(C)c3ccccc3c2n1C (configuration not stated) | 74.4% |
| CCC(C(=O)NC1CCCC1)N(C(=O)c1snc(C(N)=O)c1N)c1ccc2c(c1)OCCO2 (configuration not stated) | 244% [fluorescence artefact?] (active) |
| CCOc1ccc(CNC(=O)C2CCC(=O)N2C2CCCC2)cc1OC (configuration not stated) | 131% |
| CCOC(=O)c1cnc(-n2nc(C)cc2C)nc1-n1nc(C)cc1C | 116% |
| COCCn1c(=S)[nH]c2cc(C(=O)NCCc3ccc(OC)c(OC)c3)ccc2c1=O | 179% |
| CCCCC(C(=O)OCC(=O)c1ccc(OC)cc1)N1C(=O)c2ccccc2C1=O (configuration not stated) | 97.8% |
| COCCNC(=O)Cn1cc(C(=O)c2cccs2)c2ccccc21 | 102% |

| Structure (SMILES) | coactivator binding (% of control) |
| --- | --- |
| CCCCCN1CC(O)=C(c2ccccc2)C1=N | 30.5% |
| CCN1C(=O)/C(=C\N2CCOCC2)SC1=S | 93% |
| CCn1c(=O)cc(OCC(=O)NCCCN2CCN(c3cccc(Cl)c3)CC2)c2ccccc21 | 107% |
| Cc1nc(SCC(=O)Nc2cc(C)on2)c2c(C)c(C)sc2n1 | 565% [fluorescence artefact?] (active) |
| Cc1ccc(S(=O)(=O)Oc2ccc(/C=N/NC(=O)c3c(Cl)cnn3C)cc2)cc1 | 106% |
| CNC(=S)N1N=C(c2ccccc2)CC1c1ccc(Br)cc1 (configuration not stated) | 171% |
| O=C(O)CSc1nccn1-c1cccc(Cl)c1 | 100% |
| NC(=O)c1sc2nc3c(c(-c4ccccc4)c2c1N)CCC3 | 80.3% |
| Cc1cc(C)c2nc(N3CCCC3)c(C#N)cc2c1 | 101% |
| CCN(CC)C(=O)CSc1ncnc2c1cnn2-c1ccccc1 | 117% |
| COC(=O)c1nc2ccccc2s1 | 116% |
| Cc1cccc2cc(C#N)c(N3CCCC3)nc12 | 109% |
| Cc1cccc(NC(=O)c2sc3nc4c(c(-c5ccco5)c3c2N)CCC4)c1 | 104% |
| CCOC(=O)c1ccc2c(c1)nc(C)n2CC | 89.8% |
| CCOC(=O)c1c(N=CN(C)C)c(C#N)c2n1CCCC2 | 111% |
| COc1ccc(-c2nn3c(-c4ccccc4)nnc3s2)cc1OC | 123% |
| CCOC(=O)c1cc2cc(-c3c(C(=O)OCC)oc4cc(O)cc(O)c4c3=O)ccc2o1 | 72.5% |
| Cc1ccc(-n2nc3cc(Cl)c(NC(=O)c4ccco4)cc3n2)cc1 | 112% |
| CCN1C(=O)/C(=C\N2CCN(c3ccccc3)CC2)SC1=S | 289% (active) |
| O=C(NCCCN1CCCCCC1)c1ccc(N2CCCC2=O)cc1 | 588% [fluorescence artefact?] (active) |
| CN(C)c1ccnc2sc3c(=O)n(-c4ccc(Cl)cc4)cnc3c12 | 162% |
| Cc1cc(C)c2c(n1)nn1c(N3CCN(c4cccc(Cl)c4)CC3)cc(C)nc21 | 169% |
| CCOC(=O)NC(C(F)(F)F)(C(F)(F)F)P(=O)(c1ccccc1)c1ccccc1 | 95.9% |
| Nn1cnnc1N/N=C/c1cc([N+](=O)[O-])c(Cl)cc1Cl | 600% [fluorescence artefact?] (active) |
| CS(=O)(=O)N(CC(=O)N1CCN(c2cccc(Cl)c2)CC1)c1ccccc1 | 118% |

Source: PubChem BioAssay AID639 (Emory University Molecular Libraries Screening Center, 2007)
